Experiment [1] can be described thus: antimalarial activity against Dd2 strain (AID 2302;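 active = growth inhibition above 50% at the single 2 µM test dose, taken to imply half-maximal potency below 2 µM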;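 also: 0% = DMSO untreated growth and 100% = chloroquine plus artemisinin killed control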). As to conditions: P. falciparum Dd2 in RBCs, LDH growth readout, 72 h; at 2 µM; hits give high values.
A short description of experiment [2]: HepG2 cytotoxicity, primary screen, cytotoxicity control for P. falciparum antimalarial project, cell-based, ATP luminescence (AID 2303;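 active = inhibition above 50%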;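 also: 0% = DMSO wells and 100% = digitonin-killed cells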). The settings on record: HepG2 viability, 24-48 h, at 10 µM, hits give high values.
In experiment [3] the target is L-lactate dehydrogenase (Plasmodium falciparum (isolate CDC / Honduras)) (UniProt Q27743). Put plainly: PfLDH activity inhibition – cell lysate, 3D7 strain, counter-screen for P. falciparum growth inhibition project (AID 2304).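 Also: 0% = vehicle and 100% = reference inhibitor.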 The settings on record: P. falciparum 3D7 crude extract, LDH APAD/NBT absorbance; at 2 µM; hits give high values.
Experiment [4] is described as follows: inhibition of 3D7 malaria parasite growth – strain 3D7 (AID 2306).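 Also: 0% = DMSO wells and 100% = chloroquine plus artemisinin control wells.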 The settings on record: P. falciparum 3D7 erythrocytic growth, LDH absorbance, 72 h; at 2 µM; hits give high values.
Experiment [5] addresses Calcium-dependent protein kinase 1 (Plasmodium falciparum (isolate 3D7)) (UniProt P62344). Briefly: PfCDPK1 kinase inhibitors, biochemical, TCAMS library (AID 1159585; cut-off not given, nearly all actives have IC50 up to about 0.98 µM;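 also: inhibitors leave more ATP so luminescence rises with inhibition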). As to conditions: recombinant PfCDPK1, Kinase-Glo ATP depletion luminescence.
The target in experiment [6] is Plasmodium falciparum protein kinase 6 (PK6, PF3D7_1337100) (UniProt Q8IDW1). Put plainly: PfPK6 kinase inhibitors, biochemical, TCAMS library (AID 1159586). The settings on record: recombinant PfPK6, Kinase-Glo ATP depletion luminescence.
Experiment [7] has as its target Protein kinase 7 (PK7), Plasmodium falciparum 3D7 (PF3D7_0213400) (UniProt Q7YTF7). Put plainly: inhibition of Plasmodium PK7 catalytic activity – biochemical, TCAMS antimalarial set, Kinase-Glo luminescence (AID 1159587). The settings on record: recombinant PfPK7, Kinase-Glo ATP depletion luminescence.
Experiment [8] deals with Calcium-dependent protein kinase 4 (Plasmodium falciparum (isolate 3D7)) (UniProt Q8IBS5). Put plainly: PfCDPK4 kinase inhibitors, biochemical, TCAMS library (AID 1159588; cut-off not given, nearly all actives have IC50 up to about 0.91 µM). The settings on record: recombinant PfCDPK4, Kinase-Glo ATP depletion luminescence.

A number with no mark means an inactive call. For some of these results: Potency and affinity values are given separately. Active and inactive are the calls of the source. Unless noted, no rule for the calls is given here.

Sequence of Protein kinase 7 (PK7), Plasmodium falciparum 3D7 (PF3D7_0213400) (Q7YTF7 1-343): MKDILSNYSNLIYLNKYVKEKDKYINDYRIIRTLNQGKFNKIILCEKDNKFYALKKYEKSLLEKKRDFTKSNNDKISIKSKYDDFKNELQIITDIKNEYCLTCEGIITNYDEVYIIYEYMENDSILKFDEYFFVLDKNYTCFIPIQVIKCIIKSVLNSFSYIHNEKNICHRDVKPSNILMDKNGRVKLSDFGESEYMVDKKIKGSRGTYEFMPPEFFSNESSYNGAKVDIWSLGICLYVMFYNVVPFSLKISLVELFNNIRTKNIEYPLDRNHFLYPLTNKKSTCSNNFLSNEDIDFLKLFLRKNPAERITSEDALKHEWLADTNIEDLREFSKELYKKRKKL
Sequence of Calcium-dependent protein kinase 4 (Plasmodium falciparum (isolate 3D7)) (Q8IBS5 whole entry, looked up): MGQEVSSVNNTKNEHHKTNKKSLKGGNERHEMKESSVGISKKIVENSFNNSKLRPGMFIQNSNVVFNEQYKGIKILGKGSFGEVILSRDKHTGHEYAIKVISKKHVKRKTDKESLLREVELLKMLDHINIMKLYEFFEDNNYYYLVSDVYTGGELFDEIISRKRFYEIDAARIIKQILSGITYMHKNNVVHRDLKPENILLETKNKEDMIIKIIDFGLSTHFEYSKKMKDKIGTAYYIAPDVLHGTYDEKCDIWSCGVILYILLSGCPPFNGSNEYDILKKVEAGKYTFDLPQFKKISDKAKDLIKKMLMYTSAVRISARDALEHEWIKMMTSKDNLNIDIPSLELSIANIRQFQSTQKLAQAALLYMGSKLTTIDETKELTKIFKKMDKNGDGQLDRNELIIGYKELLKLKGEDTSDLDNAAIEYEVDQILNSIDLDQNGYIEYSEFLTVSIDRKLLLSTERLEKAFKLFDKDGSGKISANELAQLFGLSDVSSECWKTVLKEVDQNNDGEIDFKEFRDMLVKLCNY
Sequence of L-lactate dehydrogenase (Plasmodium falciparum (isolate CDC / Honduras)) (Q27743 whole entry, looked up): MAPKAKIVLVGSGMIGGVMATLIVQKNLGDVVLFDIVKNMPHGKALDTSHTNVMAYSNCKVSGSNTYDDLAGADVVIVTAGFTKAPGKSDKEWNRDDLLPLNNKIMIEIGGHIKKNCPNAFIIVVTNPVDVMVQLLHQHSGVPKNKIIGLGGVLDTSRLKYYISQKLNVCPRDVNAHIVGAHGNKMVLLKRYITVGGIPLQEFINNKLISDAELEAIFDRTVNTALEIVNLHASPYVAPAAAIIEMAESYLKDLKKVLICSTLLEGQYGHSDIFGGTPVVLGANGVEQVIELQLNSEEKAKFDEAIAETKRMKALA
Sequence of Plasmodium falciparum protein kinase 6 (PK6, PF3D7_1337100) (Q8IDW1 1-305): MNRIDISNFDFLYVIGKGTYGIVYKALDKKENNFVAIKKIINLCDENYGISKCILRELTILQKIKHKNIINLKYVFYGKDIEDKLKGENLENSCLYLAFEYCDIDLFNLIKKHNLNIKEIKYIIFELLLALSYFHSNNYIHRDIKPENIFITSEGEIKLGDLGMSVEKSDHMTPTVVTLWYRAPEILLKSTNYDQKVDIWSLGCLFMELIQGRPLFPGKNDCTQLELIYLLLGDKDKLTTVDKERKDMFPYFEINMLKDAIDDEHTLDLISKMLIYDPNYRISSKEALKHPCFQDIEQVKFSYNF
Sequence of Calcium-dependent protein kinase 1 (Plasmodium falciparum (isolate 3D7)) (P62344 whole entry, looked up): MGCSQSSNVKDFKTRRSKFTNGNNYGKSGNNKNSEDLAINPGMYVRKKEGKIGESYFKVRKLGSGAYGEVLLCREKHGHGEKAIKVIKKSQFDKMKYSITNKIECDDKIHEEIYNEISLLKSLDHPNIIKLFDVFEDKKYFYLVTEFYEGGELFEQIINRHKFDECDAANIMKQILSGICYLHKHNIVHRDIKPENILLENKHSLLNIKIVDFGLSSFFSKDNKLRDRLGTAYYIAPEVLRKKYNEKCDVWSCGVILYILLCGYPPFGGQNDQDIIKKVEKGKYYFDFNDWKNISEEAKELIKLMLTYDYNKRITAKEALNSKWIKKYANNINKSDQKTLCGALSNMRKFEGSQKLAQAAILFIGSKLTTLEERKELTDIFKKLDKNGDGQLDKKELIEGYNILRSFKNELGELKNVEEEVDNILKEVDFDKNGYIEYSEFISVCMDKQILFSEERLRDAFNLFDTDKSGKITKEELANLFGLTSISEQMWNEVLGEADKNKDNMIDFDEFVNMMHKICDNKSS

Turning to `O=[N+]([O-])c1ccc(-n2nc(Cc3ccccc3)n(Cc3cccc(F)c3)c2=S)c(C(F)(F)F)c1`, the results for the growth inhibition in experiment [1] and in experiment [4] were 100% (active) and 101% (active), respectively. For the same compound, the inhibition in experiment [2] is 4%; in experiment [3], -3%. Moreover, the result in experiment [5], in experiment [6], in experiment [7] and in experiment [8] was inactive.
On to `O=C(Nc1ccc(C(F)(F)F)cc1)NC1CCN(c2ccnc3cc(Cl)ccc23)CC1`, for which the growth inhibition was 74% (active) in experiment [1] and 102% (active) in experiment [4]. The inhibition in experiment [2] is 22%; in experiment [3], -3%. Besides, the outcome in experiment [5], in experiment [6], in experiment [7] and in experiment [8] was inactive.
For the compound `CCOC(=O)C(C(=O)OCC)c1nc(C)ns1`, the figures for the growth inhibition in experiment [1] and in experiment [4] were -3% and 99% (active), respectively. The values for the inhibition in experiment [2] and in experiment [3] were 10% and -3%, respectively. In addition, the outcome in experiment [5], in experiment [6], in experiment [7] and in experiment [8] was inactive.
As for `COc1ccc2nccc([C@@H](O)CN3CCC(NCc4ccc5c(c4)NC(=O)C(C)(C)O5)CC3)c2c1`, the growth inhibition was 70% (active) in experiment [1] and 100% (active) in experiment [4]. The inhibition in experiment [2] was 6%; in experiment [3] it was 3%. Also, the outcome in experiment [5], in experiment [6], in experiment [7] and in experiment [8] was inactive.
`COc1cccc2c(NN=Cc3cccc(F)c3)ccnc12`: the growth inhibition is 44% in experiment [1] and 99% (active) in experiment [4]. For the same compound, the inhibition in experiment [2] is 12%; in experiment [3], 5%. The outcome in experiment [5], in experiment [6], in experiment [7] and in experiment [8] was inactive.
With `Cc1ccc(C(=O)Nc2cccc([N+](=O)[O-])c2)cc1S(=O)(=O)N1CC(C)CC(C)C1` (stereo not given), the growth inhibition in experiment [1] was 42%; in experiment [4], 100% (active). In addition, the results for the inhibition in experiment [2] and in experiment [3] were 24% and -1%, respectively. Also, the result in experiment [5], in experiment [6], in experiment [7] and in experiment [8] was inactive.
For the compound `COc1ccc(CN(C)CCCOc2ccc(NC(=O)C=Cc3ccc(C(C)(C)C)cc3)cc2)cc1OC`, the values for the growth inhibition in experiment [1] and in experiment [4] were 87% (active) and 101% (active), respectively. For the same compound, the inhibition in experiment [2] was 14%; in experiment [3], 2%. The outcome in experiment [5], in experiment [6], in experiment [7] and in experiment [8] was inactive.
Turning to `COc1cc(Nc2ccnc3cc(-c4nccs4)ccc23)ccc1OCCCc1nc2ccccc2[nH]1`, the growth inhibition was 68% (active) in experiment [1] and 100% (active) in experiment [4]. In addition, the inhibition in experiment [2] was 100% (active); in experiment [3], 5%. Also, the result in experiment [5], in experiment [6], in experiment [7] and in experiment [8] was inactive.
As for `Nc1ccc2[nH]cc(C3CCN(CC4CCN(C(=O)/C=C/c5ccc(Cl)c(Cl)c5)CC4)CC3)c2n1`, the growth inhibition in experiment [1] is 97% (active); in experiment [4] it was 99% (active). Also, the inhibition is 53% (active) in experiment [2] and -2% in experiment [3]. Also, the result in experiment [5], in experiment [6], in experiment [7] and in experiment [8] was inactive.
Take `Fc1cccc(COc2ccc(Nc3ncnc4sc(C#Cc5ncc[nH]5)cc34)cc2Cl)c1`: the results for the growth inhibition in experiment [1] and in experiment [4] were 95% (active) and 100% (active), respectively. Besides, the inhibition in experiment [2] was 55% (active); in experiment [3], -3%. Besides, the result in experiment [5], in experiment [6], in experiment [7] and in experiment [8] was inactive.
On to `C=CCCCNCC(NCCCNc1cc(=O)c2ccccc2[nH]1)c1cc(Br)cc(Br)c1` (stereo not given), for which the growth inhibition in experiment [1] was 19%; in experiment [4], 94% (active). For the same compound, the inhibition in experiment [2] is -3%; in experiment [3], -1%. In addition, the outcome in experiment [5], in experiment [6], in experiment [7] and in experiment [8] was inactive.
Regarding `Cc1ccccc1N1CCN(c2ccc(C(=O)Nc3ccccc3)cc2)CC1`, the values for the growth inhibition in experiment [1] and in experiment [4] were 91% (active) and 89% (active), respectively. Besides, the results for the inhibition in experiment [2] and in experiment [3] were 22% and -2%, respectively. In addition, the outcome in experiment [5], in experiment [6], in experiment [7] and in experiment [8] was inactive.
As for `COc1cccc(C(=O)Nc2ccc(Nc3nc(C)cc(N4CCCCC4)n3)cc2)c1OC`, the growth inhibition is 27% in experiment [1] and 92% (active) in experiment [4]. For the same compound, the results for the inhibition in experiment [2] and in experiment [3] were 47% and 1%, respectively. The outcome in experiment [5], in experiment [6], in experiment [7] and in experiment [8] was inactive.
Turning to `COc1ccc2nccc(NN=Cc3ccccc3[N+](=O)[O-])c2c1`, the growth inhibition in experiment [1] and in experiment [4] was 100% (active) each time. Moreover, the inhibition in experiment [2] is 67% (active); in experiment [3], -2%. Besides, the result in experiment [5], in experiment [6], in experiment [7] and in experiment [8] was inactive.
For the compound `COc1ccc2nccc([C@@H](O)CN3CCC(NC(=O)/C=C/c4ccc(Cl)c(C(F)(F)F)c4)CC3)c2c1`, the growth inhibition was 89% (active) in experiment [1] and 102% (active) in experiment [4]. The inhibition in experiment [2] was 11%; in experiment [3], -4%. Besides, the result in experiment [5], in experiment [6], in experiment [7] and in experiment [8] was inactive.
On to `COc1ccc(CC(Cc2ccc(OC)cc2)NCC(O)c2cccc(Cl)c2)cc1` (stereo not given), for which the growth inhibition in experiment [1] is 98% (active); in experiment [4], 100% (active). The results for the inhibition in experiment [2] and in experiment [3] were 11% and -4%, respectively. The outcome in experiment [5], in experiment [6], in experiment [7] and in experiment [8] was inactive.
On to `Cc1cccc(Nc2nc(N)c3ccccc3n2)c1`, for which the results for the growth inhibition in experiment [1] and in experiment [4] were 49% and 99% (active), respectively. The inhibition in experiment [2] is 1%; in experiment [3], 3%. The result in experiment [5], in experiment [6], in experiment [7] and in experiment [8] was inactive.
Turning to `O=c1cc(NCCCNCc2scc3c(Cl)cc(C(F)(F)F)nc23)[nH]c2ccccc12`, the growth inhibition in experiment [1] is 21%; in experiment [4], 99% (active). Also, the results for the inhibition in experiment [2] and in experiment [3] were 9% and -1%, respectively. Moreover, the outcome in experiment [5], in experiment [6], in experiment [7] and in experiment [8] was inactive.
As for `CC(C)CNCc1cccc(-c2ccccc2CN(C(=O)NCCc2ccccc2)C2CCN(Cc3ccccc3)CC2)c1`, the growth inhibition was 82% (active) in experiment [1] and 89% (active) in experiment [4]. In addition, the inhibition was 42% in experiment [2] and -6% in experiment [3]. Further, the result in experiment [5], in experiment [6], in experiment [7] and in experiment [8] was inactive.
Regarding `CN(C)CCN(C)Cc1ccc(-c2ccc(NC(=O)c3cccc(C#N)c3)cc2)cc1`, the growth inhibition in experiment [1] is 49%; in experiment [4], 89% (active). Besides, the inhibition was 20% in experiment [2] and 2% in experiment [3]. In addition, the result in experiment [5], in experiment [6], in experiment [7] and in experiment [8] was inactive.

For the origin of these results see PubChem BioAssay.
